Data taken from PubChem BioAssay AID1430 (University of Pittsburgh Molecular Library Screening Center, 2008).
The campaign covered roughly 220,000 compounds. About 240 (0.11%) were called active.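 How the source made its calls: active means inhibition of 50% or more in the single-dose primary screen; inactive means inhibition below 50%.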 What follows is part of a selection rich in actives, with near analogues and random picks from the rest.

tested on: hexokinase 1 [Trypanosoma brucei]; test: TbHK1 enzyme activity blockers – biochemical, G6PDH-coupled NADH absorbance, MLSCN library, primary screen (AID 1430); conditions: recombinant TbHK1, G6PDH-coupled NADH A340; at 10 µM; active compounds read high

inhibition, inactive:
O=C(c1ccc(N2CCOCC2)c([N+](=O)[O-])c1)N1CCN(S(=O)(=O)c2cccs2)CC1 -0.582%
CC(=O)Nc1ccc(Nc2c([N+](=O)[O-])cc(S(C)(=O)=O)cc2[N+](=O)[O-])cc1 -2.68%
O=C(COC(=O)[C@H](Cc1ccccc1)NC(=O)c1cccs1)Nc1cc(F)ccc1F 6.99%
Cc1ccc(NC(=O)C(=O)NCC2CCN(C(=O)c3cccc([N+](=O)[O-])c3)CC2)cc1 -4.84%
Cn1cc(/C=C/C(=O)N2CCCC(C(=O)c3ccc(C(F)(F)F)cc3)C2)cn1 (stereo not given) -9.79%
CCCc1nc(-c2cc3cc(C)ccc3[nH]c2=O)no1 -10.1%
CC1Cc2ccccc2N1C1=CC(=O)CC(C)(C)C1 (stereo not given) -58.2%
CCOCCCNC(=O)C(NC(=O)c1ccccc1O)c1ccccc1 (stereo not given) -9.74%
Nc1nnc(SCC(=O)NC2CCCc3ccccc32)s1 (stereo not given) -14.9%
CCOC(=O)N1CCC(C(N)=O)CC1 4.5%
Cc1ccc(/C=C/C(=O)Nc2ccc([N+](=O)[O-])c(NC(=O)/C=C/c3ccc(C)o3)c2)o1 -13.6%
Cc1ccc(C)c(Cn2nnc3c(=O)[nH]c(C(=O)Nc4ccc(F)cc4)nc32)c1 1.66%
Cc1cccc(-n2c(Cc3cc(=O)[nH]c(=O)[nH]3)nnc2SC(C)C)c1 -4.19%
CCOC(=O)C1(Cc2ccc(Cl)cc2)CCN(C(=O)C2=NNC(=O)CC2)CC1 -7.3%
O=C(Oc1ccccc1Cl)c1ccc(N2CCOCC2)c([N+](=O)[O-])c1 -7.89%
Cc1ccc(-c2csc(NC(=O)c3cnccn3)n2)cc1C -12.7%
COc1ccccc1NC(=O)C1CCCN(c2cc(C)nc3ncnn23)C1 (stereo not given) -1.1%
CCCSc1ncccc1C(=O)O -11%
COc1cccc(/C=N/Nc2cc(C)nc(-c3ccccc3O)n2)c1O -40%
CCOc1ccccc1C(=O)NC1CC2CCCC(C1)N2Cc1ccccc1 (stereo not given) 3.91%
